Assay [1] can be described thus: ATG_GRE_CIS: Attagene CIS-FACTORIAL HepG2 Assay for human Glucocorticoid Response Elements (GRE) (AID 2282947). Particulars: HepG2 GRE cis-reporter, Attagene multiplex mRNA; AC50: actives raise or lower the signal unless noted; outcome: actives raise or lower the signal unless noted. An outline of the steps:
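Cells (HepG2) bearing transfected cis-promoter reporter transcription units were treated with chemical for 24 hours. Reporter mRNA was measured via RT-PCR with capillary electrophoresis, and activity was fitted in both directions relative to DMSO.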

Assay [2] can be described thus: ATG_ISRE_CIS: Attagene CIS-FACTORIAL HepG2 Assay for human Interferon Regulatory Factor 1 (IRF1) binding to an Interferon-Stimulated Response Element (ISRE) (AID 2282948). Particulars: HepG2 ISRE cis-reporter (Attagene), mRNA transcription readout; actives raise or lower the signal. In short, it runs like this:
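Multiplexed mRNA reporter readout in human liver HepG2 cells: cis-element-driven reporters transfected, compound added for 24 h, transcripts amplified, fluorescently labelled and sized by capillary electrophoresis; curve fitting bidirectional against DMSO.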

Assay [3] can be described thus: ATG_M_32_CIS: Attagene CIS-FACTORIAL HepG2 Assay for M32 Transcription Factor (Internal Marker) (AID 2282949).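 Further: background control marker of the multiplexed CIS panel rather than a real target.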 Particulars: HepG2 Attagene cis-factorial M32 reporter, mRNA; actives raise or lower the signal. In short, it runs like this: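 HepG2 human liver cells transiently transfected with cis-promoter-driven multiple reporter transcription units, dosed 24 h. Reporter mRNA quantified by RT-PCR, FAM-labelled primer extension, HpaI digest and capillary electrophoresis; bidirectional fit versus DMSO baseline.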

Assay [4] in a line: ATG_M_06_CIS: Attagene CIS-FACTORIAL HepG2 Assay for M06 Transcription Factor (Internal Marker) (AID 2282950). The conditions noted are these: HepG2 Attagene CIS-FACTORIAL M06 internal marker reporter; actives raise or lower the signal. In short, it runs like this: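 One of many multiplexed endpoints: HepG2 reporter mRNA after 24 h dosing, detected by RT-PCR and capillary electrophoresis fluorescence; gain or loss of signal analysed against DMSO.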

Assay [5] concerns the target Hypoxia-inducible factor 1-alpha (Homo sapiens) (UniProt Q16665). Nature of the assay: ATG_HIF1a_CIS: Attagene CIS-FACTORIAL HepG2 Assay for human Hypoxia Inducible Factor 1 (HIF1A) (AID 2282951). Particulars: HepG2 Attagene cis-factorial HIF1a reporter transcription; actives raise or lower the signal. An outline of the steps: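 In this multiplexed cell assay, HepG2 cells bearing transfected cis reporters are dosed for 24 h and reporter mRNA is read by RT-PCR plus capillary electrophoresis; signal increases and decreases are both scored against DMSO.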

In assay [6] the target is Hepatocyte nuclear factor 6 (Homo sapiens) (UniProt Q9UBC0). Nature of the assay: ATG_HNF6_CIS: Attagene CIS-FACTORIAL HepG2 Assay for human Hepatocyte Nuclear Factor 6 (HNF6) (AID 2282952). The conditions noted are these: HepG2 Attagene cis-factorial HNF6 reporter transcription; actives raise or lower the signal. In short, it runs like this: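 Endogenous transcription factor activity in human HepG2 liver cells was captured through cis-regulated reporter constructs. After 24 h treatment, reporter mRNA was measured by RT-PCR with capillary electrophoresis, and activity was fitted in both directions relative to DMSO.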
Chain of Hepatocyte nuclear factor 6 (Homo sapiens) (Q9UBC0 whole entry, looked up): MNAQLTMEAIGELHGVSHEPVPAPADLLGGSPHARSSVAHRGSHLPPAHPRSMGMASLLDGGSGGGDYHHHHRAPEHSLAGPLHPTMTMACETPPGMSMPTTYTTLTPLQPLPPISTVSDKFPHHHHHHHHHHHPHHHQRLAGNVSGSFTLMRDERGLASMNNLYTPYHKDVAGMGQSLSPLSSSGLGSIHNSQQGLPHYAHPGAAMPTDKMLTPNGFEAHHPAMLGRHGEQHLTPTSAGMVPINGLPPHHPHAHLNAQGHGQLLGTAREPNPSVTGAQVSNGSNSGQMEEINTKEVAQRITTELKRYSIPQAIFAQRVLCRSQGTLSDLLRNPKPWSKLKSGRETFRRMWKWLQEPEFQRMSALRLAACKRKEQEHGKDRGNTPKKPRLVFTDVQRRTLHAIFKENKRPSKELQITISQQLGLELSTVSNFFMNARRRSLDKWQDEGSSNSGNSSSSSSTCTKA

Assay [7] addresses Heat shock factor protein 1 (Homo sapiens) (UniProt Q00613). Nature of the assay: ATG_HSE_CIS: Attagene CIS-FACTORIAL HepG2 Assay for human Heat Shock Transcription Factor 1 (HSE) (AID 2282953). The conditions noted are these: HepG2 HSE cis-reporter, Attagene RNA transcription; actives raise or lower the signal. An outline of the steps: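 Using HepG2 with transfected cis-driven reporter constructs, compound effects on endogenous factor activity are scored as reporter mRNA change at 24 h. Detection: RT-PCR, HpaI digestion, capillary electrophoresis; bidirectional fitting to DMSO.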

The nature of assay [8]: ATG_MRE_CIS: Attagene CIS-FACTORIAL HepG2 Assay for human Metal Responsive Element (MRE) (AID 2282954). The conditions noted are these: HepG2 MRE cis-reporter transcription, Attagene multiplex; actives raise or lower the signal. In short, it runs like this: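 Cells were transfected with cis-promoter reporter transcription units, then dosed for 24 h. RNA was reverse-transcribed, amplified, fluorescently labelled and resolved by capillary electrophoresis, and activity was fitted in both directions relative to DMSO.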

A short description of assay [9]: ATG_PBREM_CIS: Attagene CIS-FACTORIAL HepG2 Assay for human Phenobarbital-responsive Enhancer Module (PBREM) (AID 2282955). The conditions noted are these: HepG2 PBREM cis-reporter, Attagene multiplexed transcription; actives raise or lower the signal. An outline of the steps:
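After a 24 h incubation with test chemical, transfected HepG2 cells yield total RNA; reporter-specific RT-PCR products are fluorescently labelled, HpaI-digested and resolved by capillary electrophoresis against ROX size standards.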

Assay [10] deals with Paired box protein Pax-6 (Homo sapiens) (UniProt P26367). Kind of assay: ATG_Pax6_CIS: Attagene CIS-FACTORIAL HepG2 Assay for human Paired Box 6 (PAX6) (AID 2282956). Particulars: HepG2 CIS-FACTORIAL PAX6 reporter transcription, RNA readout; actives raise or lower the signal. In short, it runs like this: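 Fluorescent RT-PCR products separated by capillary electrophoresis report PAX6-linked promoter mRNA in HepG2 cells 24 h post-dose. Curves fitted bidirectionally, DMSO as negative control.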
Chain of Paired box protein Pax-6 (Homo sapiens) (P26367 whole entry, looked up): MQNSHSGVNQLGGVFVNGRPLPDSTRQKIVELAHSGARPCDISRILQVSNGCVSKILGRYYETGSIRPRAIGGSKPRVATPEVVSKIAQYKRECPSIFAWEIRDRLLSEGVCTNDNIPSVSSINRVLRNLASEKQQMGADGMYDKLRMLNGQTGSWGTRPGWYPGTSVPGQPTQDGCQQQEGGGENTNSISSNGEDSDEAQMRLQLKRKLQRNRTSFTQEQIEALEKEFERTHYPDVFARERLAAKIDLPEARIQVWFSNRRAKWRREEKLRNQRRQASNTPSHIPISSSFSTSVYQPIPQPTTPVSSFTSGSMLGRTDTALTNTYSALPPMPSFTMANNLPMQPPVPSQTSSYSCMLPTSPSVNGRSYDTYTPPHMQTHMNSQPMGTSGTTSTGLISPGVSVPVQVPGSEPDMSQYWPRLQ

From PubChem BioAssay (EPA / NIEHS) come the findings set out here.

Where “and” joins values, the source holds several entries; their conditions need not be identical. Identical values can stand only once. Some structures have more than one record in an assay (separate samples or runs), and their calls can disagree. Calls of active or inactive are those of the source. How the source made its calls: active means hit-call score of the fitted dose curve at least 0.9, where 1 is the maximum; inactive means score below 0.9.

Chain of Hypoxia-inducible factor 1-alpha (Homo sapiens) (Q16665 whole entry, looked up): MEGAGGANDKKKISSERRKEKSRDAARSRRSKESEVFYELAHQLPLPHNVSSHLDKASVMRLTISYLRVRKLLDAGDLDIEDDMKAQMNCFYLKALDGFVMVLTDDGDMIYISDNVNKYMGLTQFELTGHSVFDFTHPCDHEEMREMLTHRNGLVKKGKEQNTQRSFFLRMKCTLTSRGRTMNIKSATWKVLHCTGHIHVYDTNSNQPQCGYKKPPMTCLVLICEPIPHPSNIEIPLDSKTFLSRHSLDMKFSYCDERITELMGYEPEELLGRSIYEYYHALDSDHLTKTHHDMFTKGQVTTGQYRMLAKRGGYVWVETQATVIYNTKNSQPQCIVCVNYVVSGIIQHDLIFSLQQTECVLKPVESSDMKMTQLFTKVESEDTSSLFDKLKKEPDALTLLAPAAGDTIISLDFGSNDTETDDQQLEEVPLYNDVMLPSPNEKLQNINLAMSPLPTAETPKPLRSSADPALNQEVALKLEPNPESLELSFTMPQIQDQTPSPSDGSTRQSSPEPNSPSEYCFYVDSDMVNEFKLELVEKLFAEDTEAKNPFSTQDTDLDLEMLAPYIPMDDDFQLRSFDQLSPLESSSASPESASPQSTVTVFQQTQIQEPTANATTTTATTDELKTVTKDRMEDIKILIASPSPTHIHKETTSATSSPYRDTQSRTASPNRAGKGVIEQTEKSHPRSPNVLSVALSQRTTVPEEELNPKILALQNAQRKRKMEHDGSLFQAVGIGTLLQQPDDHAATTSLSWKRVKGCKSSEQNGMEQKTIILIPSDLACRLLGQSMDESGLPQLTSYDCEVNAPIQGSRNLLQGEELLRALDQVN
Chain of Heat shock factor protein 1 (Homo sapiens) (Q00613 whole entry, looked up): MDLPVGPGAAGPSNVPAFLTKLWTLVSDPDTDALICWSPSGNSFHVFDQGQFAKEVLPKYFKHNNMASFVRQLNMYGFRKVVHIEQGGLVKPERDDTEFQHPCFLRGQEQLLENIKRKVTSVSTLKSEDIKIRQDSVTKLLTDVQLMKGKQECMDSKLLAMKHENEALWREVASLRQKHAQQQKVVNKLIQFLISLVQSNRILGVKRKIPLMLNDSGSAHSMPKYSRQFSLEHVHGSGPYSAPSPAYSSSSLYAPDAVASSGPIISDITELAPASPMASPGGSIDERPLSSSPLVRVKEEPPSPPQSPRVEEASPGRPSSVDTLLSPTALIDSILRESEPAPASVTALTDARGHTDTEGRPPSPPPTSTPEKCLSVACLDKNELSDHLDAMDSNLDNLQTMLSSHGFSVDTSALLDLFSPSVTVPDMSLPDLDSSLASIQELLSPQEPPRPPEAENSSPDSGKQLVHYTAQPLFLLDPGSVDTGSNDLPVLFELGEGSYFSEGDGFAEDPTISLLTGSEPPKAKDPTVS

Turning to `COc1cc(OC)nc(NC(=O)NS(=O)(=O)Nc2ccccc2C(=O)N(C)C)n1`, the compound was called inactive in assay [1], in assay [2], in assay [3], in assay [4], in assay [5] and in assay [6]. Also, the outcome in assay [7], in assay [8] and in assay [9] was inactive.

As for `O=C(O)CCC(F)(F)C(F)(F)C(F)(F)C(F)(F)C(F)(F)C(F)(F)F`, the result in [1], in [2], in [3], in assay [4], in assay [5] and in assay [6] was inactive. The result in assay [7], in [8], in assay [9] and in assay [10] was inactive.

Regarding `CC(C)C=O`, the outcome in [1], in assay [2], in [3], in [4], in assay [5] and in [6] was inactive. Besides, the outcome in [8], in assay [9] and in assay [10] was inactive. Besides, the AC50 in [5] is 157 µM (active).

`FC(F)(F)C(F)(F)C(F)(F)Br`: the compound was classed as inactive in assay [1], in [2], in assay [3], in assay [4], in assay [5] and in assay [6]. Besides, the compound was called inactive in [7], in [8], in assay [9] and in assay [10].

On to `NC(=NCCCCCCN=C(N)/N=C(\N)Nc1ccc(Cl)cc1)/N=C(\N)Nc1ccc(Cl)cc1`, for which the AC50 in [1] is 23.2 µM (active) and 25.6 µM (active); in assay [2], 5.9 µM (active) and 6.55 µM (active); in [3], 23.4 µM (active) and 23.8 µM (active); in [6] it was 25.7 µM (active); in assay [8] it was 2.62 µM (active) and 2.68 µM (active) and 1.87 µM (active); in assay [9] it was 4.31 µM (active). In addition, the result in [1], in assay [2], in [3], in [4], in [6] and in assay [7] was inactive. For the same compound, the result in assay [9] and in assay [10] was inactive.

In the case of `C/C=C/C(=O)C1=C(C)CCCC1(C)C`, the outcome in assay [1], in [3], in assay [4], in assay [5] and in [9] was inactive. Besides, the AC50 was 69.9 µM (active) in [2], 65.5 µM (active) in assay [6], 63.7 µM (active) in assay [7] and 36.5 µM (active) in assay [8].

Turning to `O=S(=O)(c1ccc(OCc2ccccc2)cc1)c1ccccc1O`, the concentration at half-maximal activity (AC50) was 42.4 µM (active) in [1]; 48.7 µM (active) in [2]; 33.4 µM (active) in assay [5]; 61.3 µM (active) in assay [6]; 44.2 µM (active) in assay [7]; 40.9 µM (active) in [8]. Also, the concentration at half-maximal activity (AC50) is 24.1 µM (active) in [9] and 33.4 µM (active) in assay [10]. The call in assay [3] and in [4] was inactive.

On to `C=CC(=O)OCCC(F)(F)C(F)(F)C(F)(F)C(F)(F)C(F)(F)C(F)(F)F`, for which the compound was called inactive in assay [1], in assay [2], in assay [3], in assay [4], in assay [5] and in assay [6]. The call in [7], in [8] and in [9] was inactive.

With `CC=O`, the compound was classed as inactive in [1], in assay [2], in assay [3], in assay [4], in assay [5] and in assay [6]. Moreover, the compound was classed as inactive in [7], in [8], in assay [9] and in assay [10].

`C=CC(=C)CC/C=C(\C)CCC=C(C)C`: the compound was classed as inactive in assay [1], in assay [2], in assay [3], in assay [4], in [5] and in assay [6]. In addition, the call in assay [7], in assay [8] and in [9] was inactive.

As for `CCCCCCCCCCCC[N+](C)(C)Cc1ccccc1`, the compound was called inactive in assay [1], in assay [2], in assay [3], in assay [4], in [5] and in [6]. The result in assay [7], in [8], in assay [9] and in [10] was inactive. Also, the AC50 was 20.3 µM (active) in assay [3], 17.6 µM (active) in assay [6] and 18.7 µM (active) in assay [7].

With `O=C(O)C(F)(F)OC(F)(F)C(F)(F)OC(F)(F)C(F)(F)OC(F)(F)C(F)(F)C(F)(F)C(F)(F)F`, the result in assay [1], in [3], in assay [4], in assay [5], in assay [6] and in assay [7] was inactive. The result in assay [9] was inactive. Moreover, the AC50 in [2] was 24.6 µM (active) and 26 µM (active); in assay [5], 28.2 µM (active); in assay [6] it was 70.1 µM (active); in assay [7], 23.7 µM (active); in assay [8], 31.4 µM (active) and 28.9 µM (active); in [10] it was 25.9 µM (active) and 29.1 µM (active).

In the case of `Cc1[nH]nc2c1N=C(c1ccccc1Cl)c1cc([N+](=O)[O-])ccc1N2`, the call in assay [1], in assay [3], in [4], in assay [5], in [6] and in assay [7] was inactive. Also, the call in [8], in [9] and in assay [10] was inactive. For the same compound, in assay [2], the half-maximal activity concentration (AC50) is 2.9 µM (active).

As to `Cc1ccc2ccc3ccc(C)cc3c2c1`, the compound was classed as inactive in assay [1], in [2], in assay [3], in assay [4], in [5] and in assay [6]. Further, the call in [7], in [8], in assay [9] and in assay [10] was inactive.

Turning to `CC1CNCC(C)O1` (stereo unspecified), the compound was classed as inactive in [1], in assay [2], in [3], in [4], in [5] and in assay [6]. Moreover, the result in [7] was inactive.

Turning to `Cc1cc(C(C)(C)C)c(O)c(C(C)(C)C)c1`, the compound was classed as inactive in assay [1], in assay [2], in assay [3], in [4], in assay [6] and in [7]. Besides, the outcome in assay [9] and in [10] was inactive. For the same compound, the half-maximal activity concentration (AC50) in assay [3] is 53.6 µM (active); in assay [7] it was 95.9 µM (active); in assay [8], 52.9 µM (active) and 91.4 µM (active).

In the case of `Brc1cc(Br)c(Oc2c(Br)cc(Br)c(Br)c2Br)cc1Br`, the outcome in assay [1], in assay [2], in [3], in assay [4], in [5] and in assay [6] was inactive. For the same compound, the compound was classed as inactive in [7], in assay [8], in assay [9] and in [10].

Take `C[N+](C)(CCCNS(=O)(=O)CCC(F)(F)C(F)(F)C(F)(F)C(F)(F)C(F)(F)C(F)(F)F)CC(=O)[O-]`: the call in assay [1], in [2], in [3], in [4], in assay [5] and in assay [6] was inactive. The call in [7], in assay [8], in assay [9] and in [10] was inactive.

For the compound `Cc1ccccc1OCC(=O)O`, the call in assay [1], in [2], in [3], in [4], in [5] and in assay [6] was inactive. The result in assay [7], in assay [8], in [9] and in [10] was inactive.

Turning to `O=C(C=C(O)C(F)(F)F)C(F)(F)F`, the compound was called inactive in assay [1], in assay [2], in assay [3], in [4], in [5] and in [6]. The result in assay [7], in assay [8], in assay [9] and in assay [10] was inactive.

With `Cc1cc(C(=C2C=CC(=Nc3ccc(S(=O)(=O)O)cc3)C=C2)c2ccc(Nc3ccc(S(=O)(=O)O)cc3)cc2)cc(S(=O)(=O)O)c1N`, the compound was classed as inactive in assay [1], in assay [2], in assay [3], in [4], in [5] and in [6]. Also, the call in assay [7] and in assay [8] was inactive.

Regarding `CCCCc1ccc2ccccc2c1S(=O)(=O)O`, the compound was classed as inactive in [1], in assay [2], in assay [3], in [4], in assay [5] and in [6]. Further, the call in assay [7], in [8] and in assay [9] was inactive.
